Experimental data as given in the supplement of paper PMC8728848.
The full list was thinned out, with the strongest signals kept by preference.

Assays:
Assay in all cases: glycan array binding signal (z-score within array); higher = stronger binding
Settings in all cases: glycan notation: IUPAC condensed, linker removed
Gal4S6S(b1-4)GlcNAc = biological target: Gal4S6S(b1-4)GlcNAc
Method in brief: (§1)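 Glycan array data were curated from 3228 arrays in the Consortium for Functional Glycomics database and kept only where the protein sequence was available. Glycan names were converted to IUPAC-condensed notation, and columns mapping to the same glycan were averaged. The binding signal is a within-array Z-score, averaged across arrays of the same protein sequence at different concentrations or buffers and across linkers. Negative Z-scores can be read as non-binding.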

Gal6S(b1-3)GlcNAc = biological target: Gal6S(b1-3)GlcNAc
Method in brief: as §1

Gal6S(b1-3)GlcNAc6S = biological target: Gal6S(b1-3)GlcNAc6S
Method in brief: as §1

Gal6S(b1-4)Glc = biological target: Gal6S(b1-4)Glc
Method in brief: as §1

Gal6S(b1-4)Glc6S = biological target: Gal6S(b1-4)Glc6S
Method in brief: as §1

Gal6S(b1-4)GlcNAc6S = biological target: Gal6S(b1-4)GlcNAc6S
Method in brief: as §1

Glc(a1-4)Glc = biological target: Glc(a1-4)Glc
Method in brief: as §1

[1] = biological target: GlcNAc(a1-4)Gal(b1-4)GalNAc
Method in brief: as §1

[2] = biological target: GlcNAc(a1-4)Gal(b1-4)GlcNAc(b1-3)Gal(b1-4)GlcNAc(b1-3)Gal(b1-4)GlcNAc
Method in brief: as §1

[3] = biological target: GlcNAc(a1-4)Gal(b1-4)GlcNAc(b1-3)Gal(b1-4)[Fuc(a1-3)]GlcNAc(b1-3)Gal(b1-4)[Fuc(a1-3)]GlcNAc
Method in brief: as §1

[4] = biological target: GlcNAc(b1-2)[GlcNAc(b1-4)]Man(a1-3)[GlcNAc(b1-2)Man(a1-6)]Man(b1-4)GlcNAc(b1-4)GlcNAc
Method in brief: as §1

[5] = biological target: GlcNAc(b1-3)Gal(b1-4)GlcNAc(b1-2)Man(a1-3)[GlcNAc(b1-3)Gal(b1-4)GlcNAc(b1-2)Man(a1-6)]Man(b1-4)GlcNAc(b1-4)[Fuc(a1-6)]GlcNAc
Method in brief: as §1

[6] = biological target: GlcNAc(b1-3)Gal(b1-4)GlcNAc(b1-3)Gal(b1-4)GlcNAc(b1-2)Man(a1-3)[GlcNAc(b1-3)Gal(b1-4)GlcNAc(b1-3)Gal(b1-4)GlcNAc(b1-2)Man(a1-6)]Man(b1-4)GlcNAc(b1-4)[Fuc(a1-6)]GlcNAc
Method in brief: as §1

[7] = biological target: GlcNAc(b1-3)Gal(b1-4)GlcNAc(b1-3)Gal(b1-4)GlcNAc(b1-3)Gal(b1-4)GlcNAc(b1-2)[GlcNAc(b1-3)Gal(b1-4)GlcNAc(b1-3)Gal(b1-4)GlcNAc(b1-3)Gal(b1-4)GlcNAc(b1-6)]Man(a1-6)[GlcNAc(b1-3)Gal(b1-4)GlcNAc(b1-3)Gal(b1-4)GlcNAc(b1-3)Gal(b1-4)GlcNAc(b1-2)Man(a1-3)]Man(b1-4)GlcNAc(b1-4)[Fuc(a1-6)]GlcNAc
Method in brief: as §1

[8] = biological target: GlcNAc(b1-3)Gal(b1-4)GlcNAc(b1-3)Gal(b1-4)GlcNAc(b1-3)Gal(b1-4)GlcNAc(b1-3)Gal(b1-4)GlcNAc(b1-2)Man(a1-3)[GlcNAc(b1-3)Gal(b1-4)GlcNAc(b1-3)Gal(b1-4)GlcNAc(b1-3)Gal(b1-4)GlcNAc(b1-3)Gal(b1-4)GlcNAc(b1-2)Man(a1-6)]Man(b1-4)GlcNAc(b1-4)[Fuc(a1-6)]GlcNAc
Method in brief: as §1

[9] = biological target: GlcNAc(b1-3)Gal(b1-4)GlcNAc(b1-6)[Gal(b1-3)]GalNAc
Method in brief: as §1

GlcNAc(b1-3)Man = biological target: GlcNAc(b1-3)Man
Method in brief: as §1

GlcNAc(b1-6)GalNAc = biological target: GlcNAc(b1-6)GalNAc
Method in brief: as §1

[10] = biological target: Man(a1-2)Man(a1-2)Man(a1-6)[Man(a1-3)]Man
Method in brief: as §1

[11] = biological target: Man(a1-2)Man(a1-3)[Man(a1-2)Man(a1-6)]Man
Method in brief: as §1

[12] = biological target: Man(a1-2)Man(a1-3)[Man(a1-6)]Man(a1-6)[Man(a1-2)Man(a1-3)]Man(b1-4)GlcNAc(b1-4)GlcNAc
Method in brief: as §1

Man(a1-6)Man = biological target: Man(a1-6)Man
Method in brief: as §1

MurNAc(b1-4)GlcNAc = biological target: MurNAc(b1-4)GlcNAc
Method in brief: as §1

[13] = biological target: Neu5Ac(a2-3)Gal(b1-3)[Fuc(a1-4)]GlcNAc(b1-3)Gal(b1-4)[Fuc(a1-3)]GlcNAc
Method in brief: as §1

[14] = biological target: Neu5Ac(a2-3)Gal(b1-4)GlcNAc(b1-3)Gal(b1-3)GlcNAc
Method in brief: as §1

[15] = biological target: Neu5Ac(a2-3)Gal(b1-4)GlcNAc(b1-6)GalNAc
Method in brief: as §1

[16] = biological target: Neu5Ac(a2-3)Gal(b1-4)GlcNAc(b1-6)[Gal(b1-3)]GalNAc
Method in brief: as §1

[17] = biological target: Neu5Ac(a2-3)[GalNAc(b1-4)]Gal(b1-4)GlcNAc
Method in brief: as §1

[18] = biological target: Neu5Ac(a2-3)[GalNAc(b1-4)]Gal(b1-4)GlcNAc(b1-3)GalNAc
Method in brief: as §1

[19] = biological target: Neu5Ac(a2-6)Gal(b1-4)GlcNAc(b1-2)Man(a1-3)[Neu5Ac(a2-6)Gal(b1-4)GlcNAc(b1-2)Man(a1-6)]Man(b1-4)GlcNAc(b1-4)GlcNAc
Method in brief: as §1

[20] = biological target: Neu5Ac(a2-6)Gal(b1-4)GlcNAc(b1-3)GalNAc
Method in brief: as §1

[21] = biological target: Neu5Ac(a2-6)Gal(b1-4)GlcNAc(b1-6)[Gal(b1-3)]GalNAc
Method in brief: as §1

[22] = biological target: Neu5Ac9Ac(a2-3)Gal(b1-4)GlcNAc
Method in brief: as §1

[23] = biological target: Neu5Gc(a2-3)Gal(b1-3)[Fuc(a1-4)]GlcNAc
Method in brief: as §1

[24] = biological target: Neu5Gc(a2-3)Gal(b1-4)GlcNAc(b1-3)Gal(b1-4)GlcNAc(b1-2)Man(a1-3)[Neu5Gc(a2-3)Gal(b1-4)GlcNAc(b1-3)Gal(b1-4)GlcNAc(b1-2)Man(a1-6)]Man(b1-4)GlcNAc(b1-4)GlcNAc
Method in brief: as §1

[25] = biological target: Neu5Gc(b2-6)Gal(b1-4)GlcNAc
Method in brief: as §1

B1: SP16664B-bot-474-25-474 (Bacteroides ovatus) (protein)
chain: CEEDIEIGNKIDESSYLASTQLSGLLLDENTNKNSSVIELRNNEYSTNVVFRLSKLPQKGVDVQIAVEESYAAIYNTIHETDFEVFPAANVKIANNGTFVLAPDDKVTPSVKVTLTAFDGMEEDKTYIVPLTVTSSTEGVTFTETSKHMVLLVQDYRNKPNTNKGEDAVQTVLYFEVNDTNPLNALEFLTESGKYFFDHIVLFAANINWDPEKQRVYLANNENVQFLLDNNDKYLQPLRKAGMKIIISILGNHDEAGVAQLSDMGAREFARELAAYCRAYNLDGVAFDDEYSNSPDLSNPWLASPSAYAGSRLMYECKAVMPEKIVSLYNLGNMYSSSLQVIDGIEPGQYCDYAVADYGGAAGPGTGMTLKQCAGMSIELRRGSGNSSESTARSRKEAGYGYYMFFALDPSLYGSQVYRCQSVCKGLYDETLVYPSYYYKKNSTEREAIN
- glycan array binding signal (z-score) (Gal4S6S(b1-4)GlcNAc): -0.008
- glycan array binding signal (z-score) (Gal6S(b1-3)GlcNAc): 0.118
- glycan array binding signal (z-score) (Gal6S(b1-3)GlcNAc6S): 0.522
- glycan array binding signal (z-score) (Gal6S(b1-4)Glc): -0.453
- glycan array binding signal (z-score) (Gal6S(b1-4)Glc6S): 0.797
- glycan array binding signal (z-score) (Gal6S(b1-4)GlcNAc6S): -0.289
- glycan array binding signal (z-score) (Glc(a1-4)Glc): -0.119
- glycan array binding signal (z-score) [1]: 0.293
- glycan array binding signal (z-score) [2]: -0.159
- glycan array binding signal (z-score) [3]: 4.58
- glycan array binding signal (z-score) [4]: 0.16
- glycan array binding signal (z-score) [5]: 0.352
- glycan array binding signal (z-score) [6]: 11.2
- glycan array binding signal (z-score) [7]: 0.018
- glycan array binding signal (z-score) [8]: 0.334
- glycan array binding signal (z-score) [9]: 1.57
- glycan array binding signal (z-score) (GlcNAc(b1-3)Man): 0.501
- glycan array binding signal (z-score) (GlcNAc(b1-6)GalNAc): -0.234
- glycan array binding signal (z-score) [10]: -0.417
- glycan array binding signal (z-score) [11]: -0.568
- glycan array binding signal (z-score) [12]: -0.368
- glycan array binding signal (z-score) (Man(a1-6)Man): 0.198
- glycan array binding signal (z-score) (MurNAc(b1-4)GlcNAc): -0.181
- glycan array binding signal (z-score) [13]: 0.654
- glycan array binding signal (z-score) [14]: -0.055
- glycan array binding signal (z-score) [15]: -0.362
- glycan array binding signal (z-score) [16]: -0.456
- glycan array binding signal (z-score) [17]: -0.21
- glycan array binding signal (z-score) [18]: 0.051
- glycan array binding signal (z-score) [19]: -0.081
- glycan array binding signal (z-score) [20]: -0.034
- glycan array binding signal (z-score) [21]: -0.15
- glycan array binding signal (z-score) [22]: -0.181
- glycan array binding signal (z-score) [23]: -0.071
- glycan array binding signal (z-score) [24]: -0.304
- glycan array binding signal (z-score) [25]: 0.041
